{"source": "paper PMC4552634", "about": "“A New Set of Chemical Starting Points with Plasmodium falciparum Transmission-Blocking Potential for Antimalarial Drug Discovery” (PLoS ONE, 2015)", "test_system": "P. falciparum stage V gametocytes", "design": "BacTiter-Glo ATP luminescence viability of purified stage V gametocytes in 384-well plates, per cent inhibition versus DMSO", "conditions": "48 h, 5 µM, inhibitor", "note": "Where two headings read alike, the source gives them in different places. The whole screen tested about 13,000 compounds, of which about 3,200 (25%) showed an effect of 50% or more. The list shows a part of the results."}
{"smiles": "COc1c(C2CCN(CCCCNC(=O)c3cccc(-c4ccc(C(F)(F)F)cc4)c3)CC2)ccc2c1CCCC2", "note": "[TCMDC-138701]", "values": [{"measurement": "% Inhibition", "value": 48.96, "unit": "%"}]}
{"smiles": "O=C(c1ccccc1[N+](=O)[O-])N(Cc1ccccc1)c1ccccn1", "note": "[TCMDC-125748]", "values": [{"measurement": "% Inhibition", "value": 16.59, "unit": "%"}]}
{"smiles": "Cc1nc(N)nc(N)c1-c1ccc2ccccc2c1", "note": "[TCMDC-137286]", "values": [{"measurement": "% Inhibition", "value": -7.805, "unit": "%"}]}
{"smiles": "Nc1ccc(-c2nc3cc(C4=N[C@H]5CCCC[C@H]5N4)ccc3o2)cc1[N+](=O)[O-]", "note": "[TCMDC-137253]", "values": [{"measurement": "% Inhibition", "value": 108.2, "unit": "%"}]}
{"smiles": "COc1ccc(-c2cccc(NC(=O)c3ccc(C#N)cc3)c2)cc1CNC(C)C", "note": "[TCMDC-132610]", "values": [{"measurement": "% Inhibition", "value": 13.1, "unit": "%"}]}
{"smiles": "Cc1cc(F)ccc1C1CCN(CCCCNC(=O)c2ccc(NC(=O)c3ccc(Cl)cc3)cc2)CC1", "note": "[TCMDC-138363]", "values": [{"measurement": "% Inhibition", "value": 13.4, "unit": "%"}]}
{"smiles": "CNC(=S)NN=C(C)c1ccccn1", "note": "[TCMDC-123475]", "values": [{"measurement": "% Inhibition", "value": 90.46, "unit": "%"}]}
{"smiles": "c1ccc2c(CNCCCCCCNCc3c(OCC4CC4)ccc4ccccc34)c(OCC3CC3)ccc2c1", "note": "[TCMDC-137839]", "values": [{"measurement": "% Inhibition", "value": 118.2, "unit": "%"}]}
{"smiles": "CN(C)CCOc1cc(NC(=O)Nc2ccc(-c3ccncc3)c(Cl)c2)ccc1I", "note": "[TCMDC-139135]", "values": [{"measurement": "% Inhibition", "value": 19.45, "unit": "%"}]}
{"smiles": "COc1ccc(CNc2ccc3nc(N)nc(N)c3c2)cc1", "note": "[TCMDC-139002]", "values": [{"measurement": "% Inhibition", "value": 12.04, "unit": "%"}]}
{"smiles": "CCCNCc1ccc(-c2ccc(CN(C(=O)c3nn(-c4ccccc4)nc3C)C3CCOCC3)cc2)nc1", "note": "[TCMDC-141547]", "values": [{"measurement": "% Inhibition", "value": 9.201, "unit": "%"}]}
{"smiles": "CCOC(=O)c1cccc(N/C(N)=N/c2nc(C)cc(NCCc3ccccc3)n2)c1", "note": "[TCMDC-138372]", "values": [{"measurement": "% Inhibition", "value": 76.13, "unit": "%"}]}
{"smiles": "COc1ccc2nccc([C@@H](O)CN3CCC(NCCOc4ccccc4[N+](=O)[O-])CC3)c2c1", "note": "[TCMDC-140711]", "values": [{"measurement": "% Inhibition", "value": 39.45, "unit": "%"}]}
{"smiles": "COc1ccc(Nc2nccc(N3CCC(NC(=O)C(C)c4ccc(Cl)cc4)C3)n2)cc1", "note": "(stereo not drawn) [TCMDC-133612]", "values": [{"measurement": "% Inhibition", "value": -10.01, "unit": "%"}]}
{"smiles": "Cc1cc(C(=O)Nc2ccc(-c3ccccc3)cc2)no1", "note": "[TCMDC-124865]", "values": [{"measurement": "% Inhibition", "value": 48.28, "unit": "%"}]}
{"smiles": "CCCN1CCN(CC(O)CNC(=O)Nc2ccc(Br)cc2)CC1", "note": "(stereo not drawn) [TCMDC-134638]", "values": [{"measurement": "% Inhibition", "value": 9.49, "unit": "%"}]}
{"smiles": "Cc1noc(C)c1-c1cccc(CNCc2ccc(-c3ccc(-c4nc5cc(C(F)(F)F)ccc5[nH]4)s3)cc2)c1.O=C(O)C(F)(F)F", "note": "[TCMDC-133062]", "values": [{"measurement": "% Inhibition", "value": 33.98, "unit": "%"}]}
{"smiles": "Nc1nccc2ccc(OC3CCCCC3)cc12", "note": "[TCMDC-136543]", "values": [{"measurement": "% Inhibition", "value": 27.41, "unit": "%"}]}
{"smiles": "CN1CCCC1CCOc1ccc2c(c1)N(C(=O)Nc1cc(Br)cc(C(F)(F)F)c1)CC2", "note": "(stereo not drawn) [TCMDC-140247]", "values": [{"measurement": "% Inhibition", "value": 47.25, "unit": "%"}]}
{"smiles": "CCCCNc1cc(C)nc(NCc2ccccc2)n1", "note": "[TCMDC-123663]", "values": [{"measurement": "% Inhibition", "value": 33.56, "unit": "%"}]}
{"smiles": "COc1ccccc1NC(=O)NC1CCN(CCCCCNC(=O)/C=C/c2ccc(Cl)c(Cl)c2)CC1", "note": "[TCMDC-139385]", "values": [{"measurement": "% Inhibition", "value": -13.68, "unit": "%"}]}
{"smiles": "CCCCN(Cc1cc(Cl)c(OCC)c(OC)c1)c1ccc(C(O)(C(F)(F)F)C(F)(F)F)cc1", "note": "[TCMDC-135622]", "values": [{"measurement": "% Inhibition", "value": 2.509, "unit": "%"}]}
{"smiles": "CCCN(CCCCNC(=O)c1ccc(-c2cccnc2)cc1)C1CCc2c(O)cccc2C1", "note": "(stereo not drawn) [TCMDC-139071]", "values": [{"measurement": "% Inhibition", "value": -19.52, "unit": "%"}]}
{"smiles": "Cc1cccc(CN2CCCC3(CCN(Cc4ccccc4O)C3)C2)c1", "note": "(stereo not drawn) [TCMDC-124654]", "values": [{"measurement": "% Inhibition", "value": 29.07, "unit": "%"}]}
{"smiles": "c1ccc(CCNc2ncnc3c2[nH]c2ccccc23)cc1", "note": "[TCMDC-124578]", "values": [{"measurement": "% Inhibition", "value": -4.873, "unit": "%"}]}
{"smiles": "Cc1cccc2nc(-c3ccc(-c4cccc(C(=O)N5CCCCC5C(C)O)c4)s3)[nH]c12", "note": "(stereo not drawn) [TCMDC-132331]", "values": [{"measurement": "% Inhibition", "value": 10.35, "unit": "%"}]}
{"smiles": "Cc1cc(NCCC(=O)Nc2ccccc2)nc(NCC2CCCCC2)n1", "note": "[TCMDC-134926]", "values": [{"measurement": "% Inhibition", "value": -30.27, "unit": "%"}]}
{"smiles": "Cc1cc(C)cc(NC(=S)NCCCCN2CCN(c3cccc(Cl)c3)CC2)c1", "note": "[TCMDC-124057]", "values": [{"measurement": "% Inhibition", "value": 38.25, "unit": "%"}]}
{"smiles": "CC(=O)N/N=C/[C@H](CCc1ccccc1)NC(=O)[C@H](CC(C)C)NC(=O)c1cccc(OCCN2CCOCC2)c1", "note": "[TCMDC-135972]", "values": [{"measurement": "% Inhibition", "value": 30.82, "unit": "%"}]}
{"smiles": "O=C(NC1CCCCC1)N(Cc1cccc(-c2cccc(CNC3CCCC3)c2)c1)C1CCN(Cc2ccccc2)CC1", "note": "[TCMDC-140630]", "values": [{"measurement": "% Inhibition", "value": 102.1, "unit": "%"}]}
{"smiles": "CCCc1cc(Cc2cnc(N)nc2N)cc(CC)c1OC", "note": "[TCMDC-137693]", "values": [{"measurement": "% Inhibition", "value": 21.32, "unit": "%"}]}
{"smiles": "CCn1nc(C(=O)NC2CCOc3ccccc32)c2ccccc2c1=O", "note": "(stereo not drawn) [TCMDC-124816]", "values": [{"measurement": "% Inhibition", "value": 60.74, "unit": "%"}]}
{"smiles": "O=C1CCCN1CCCNCc1ccc(-c2cccc(-c3nc4ccc(F)cc4[nH]3)c2)cc1", "note": "[TCMDC-132750]", "values": [{"measurement": "% Inhibition", "value": -14.96, "unit": "%"}]}
{"smiles": "COc1cc(Nc2nccc(N3CCC(NC(=O)C(C)c4ccc(Cl)cc4)C3)n2)cc(OC)c1OC", "note": "(stereo not drawn) [TCMDC-133623]", "values": [{"measurement": "% Inhibition", "value": 58.38, "unit": "%"}]}
{"smiles": "CCOc1ccc(C(=O)Nc2cc(Br)c3c(c2)CNCC3)cc1Br", "note": "[TCMDC-139729]", "values": [{"measurement": "% Inhibition", "value": 61.1, "unit": "%"}]}
{"smiles": "CCc1cc2c3c(N)nc(N)nc3ccc2n1C(C)CC", "note": "(stereo not drawn) [TCMDC-137308]", "values": [{"measurement": "% Inhibition", "value": 10.89, "unit": "%"}]}
{"smiles": "CN(CCc1ccccn1)c1cccc2c1nc(-c1cccnc1)n2CCNCc1ccccc1", "note": "[TCMDC-133439]", "values": [{"measurement": "% Inhibition", "value": -10.58, "unit": "%"}]}
{"smiles": "O=C(C=Cc1ccc(Cl)c(Cl)c1)NCCCCCN1CCCC(CCCNC(=O)c2sc3ccccc3c2Cl)C1", "note": "(stereo not drawn) [TCMDC-139579]", "values": [{"measurement": "% Inhibition", "value": 100.9, "unit": "%"}]}
{"smiles": "CCC(C(=O)Nc1ccccc1)n1nc(-c2ccc(C)c(S(=O)(=O)N3CCCCC3)c2)ccc1=O", "note": "(stereo not drawn) [TCMDC-124712]", "values": [{"measurement": "% Inhibition", "value": -71.76, "unit": "%"}]}
{"smiles": "Cc1c2ccncc2c(C)c2c1[nH]c1ccccc12", "note": "[TCMDC-125546]", "values": [{"measurement": "% Inhibition", "value": -37.29, "unit": "%"}]}
{"smiles": "C[C@@H](C(=O)N1CCOCC1)N1CC[C@H](NS(=O)(=O)c2ccc3ccnc(N)c3c2)C1=O", "note": "[TCMDC-136755]", "values": [{"measurement": "% Inhibition", "value": 0.9724, "unit": "%"}]}
{"smiles": "CN1CCC(C(=O)Nc2ccc(-c3ccc(-c4nc5ccccc5[nH]4)s3)cc2)CC1", "note": "[TCMDC-132179]", "values": [{"measurement": "% Inhibition", "value": 54.96, "unit": "%"}]}
{"smiles": "Clc1ccc(-c2nc3ccc(-c4ccc5nc(-c6ccc(Cl)cc6)[nH]c5c4)cc3[nH]2)cc1", "note": "[TCMDC-123460]", "values": [{"measurement": "% Inhibition", "value": 1.652, "unit": "%"}]}
{"smiles": "CCc1cn2c3c(cc(C(=O)N[C@@H](Cc4cccc(Cl)c4)[C@H](O)CNC4CCCCC4)cc13)N(C)S(=O)(=O)CC2", "note": "[TCMDC-135649]", "values": [{"measurement": "% Inhibition", "value": 39.17, "unit": "%"}]}
{"smiles": "Cc1cc(N)c2cc(NC(=O)CCC(=O)Nc3ccc4nc(C)cc(N)c4c3)ccc2n1", "note": "[TCMDC-139503]", "values": [{"measurement": "% Inhibition", "value": 21.97, "unit": "%"}]}
{"smiles": "N#Cc1ccc2c(c1)CN(CC[C@H]1CC[C@H](NC(=O)/C=C/c3c[nH]c4ccccc34)CC1)CC2", "note": "[TCMDC-139133]", "values": [{"measurement": "% Inhibition", "setting": "% Inhibition", "value": 11.83, "unit": "%"}]}
{"smiles": "O=C(N[C@H]1CCN(Cc2ccc(OCCN3CCCC3)c(Cl)c2)C1)c1ccc(Cl)c(Cl)c1", "note": "[TCMDC-140273]", "values": [{"measurement": "% Inhibition", "value": 27.77, "unit": "%"}]}
{"smiles": "CC(C)Oc1cc2c(cc1NS(=O)(=O)c1ccc(-c3ccc(Cl)s3)cc1F)CCN(C)CC2", "note": "[TCMDC-141582]", "values": [{"measurement": "% Inhibition", "value": 18.13, "unit": "%"}]}
{"smiles": "CN(Cc1ccccc1)C1CCN(CCc2c[nH]c3ccc(F)cc23)CC1", "note": "[TCMDC-131970]", "values": [{"measurement": "% Inhibition", "value": 10.21, "unit": "%"}]}
{"smiles": "CC(C)Cn1c(Sc2ccc(C#N)c([N+](=O)[O-])c2)nnc1-c1ccccc1", "note": "[TCMDC-141918]", "values": [{"measurement": "% Inhibition", "value": 17.88, "unit": "%"}]}
{"smiles": "C[C@@H](Oc1cc(-n2cnc3ccc(NC(=O)NC(C)(C)C)cc32)sc1C(N)=O)c1ccccc1Cl", "note": "[TCMDC-135806]", "values": [{"measurement": "% Inhibition", "value": 66.79, "unit": "%"}]}
